Assay results reported in PubChem BioAssay AID1159580 (chemical genetic matrix, 2015).
“And” between values parts separate entries of the source, which are not always exact repeats. Identical values can stand only once. About 2,000 (36%) of roughly 5,500 compounds were called active. About 18% were inconclusive and are not listed. No stated cut-off is given here; in the data, active means normalized growth mostly below about 0.91 (no sharp cut-off); inconclusive means no clear call, values can overlap the other calls; inactive means mostly above about 0.92. The list shows a part of the results.

Test: chemical genetic growth profiling, strain panel (AID 1159580);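 further: tested at 20 µM; growth read once vehicle control cultures reached saturation at 30 °C; 1 = growth at the plate median or of vehicle wells; lower values mean less growth of the strain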
Conditions: S. cerevisiae deletion strains, growth OD
[1] = locus YAL040C, strain CLN3, hits give low values
[2] = locus YCL061C, strain MRC1 (second series), hits give low values
[3] = locus YDR363W, strain ESC2, hits give low values
[4] = locus YER002W, strain NOP16, hits give low values
[5] = locus YGR078C, strain PAC10, hits give low values
[6] = locus YMR263W, strain SAP30, hits give low values
[7] = locus YMR307W, strain GAS1, hits give low values
[8] = locus YNL128W, strain TEP1, hits give low values
[9] = locus YNL175C, strain NOP13, hits give low values
[10] = locus YNL197C, strain WHI3, hits give low values
[11] = locus YNL224C, strain SQS1, hits give low values
[12] = locus YOR083W, strain WHI5 (second series), hits give low values
[13] = locus YDR150W, strain NUM1, hits give low values
[14] = locus YGR229C, strain SMI1, hits give low values
[15] = locus YNL153C, strain GIM3, hits give low values
[16] = locus YNL322C, strain KRE1, hits give low values
[17] = locus YPL055C, strain LGE1, hits give low values

Measured: normalized growth

C[C@]12C=CC(=O)C=C1CC[C@@H]1C2=CC[C@]2(C)[C@@H](C(=O)CN3CCN(c4cc(N5CCCC5)nc(N5CCCC5)n4)CC3)CC[C@@H]12
inactive: locus YAL013W, strain DEP1, hits give low values 0.97 | [1] 0.998 | [2] 0.976 | [3] 0.964 | [4] 1.01 | [5] 0.995 | [6] 0.993 | [7] 0.998 | [8] 1.03 | [9] 1.02 | [10] 1.04 | [11] 1.01 | [12] 1.01

Cc1c(C)c2c(c(C)c1O)CCC(C)(CCCC(C)CCCC(C)CCCC(C)C)O2 (configuration not stated)
inactive: locus YAL021C, strain ccr4, hits give low values 1 | locus YAL026C, strain drs2, hits give low values 0.972 | locus YAL030W, strain snc1, hits give low values 0.983 | locus YBL061C, strain skt5, hits give low values 0.989 | locus YBR009C, strain hhf1, hits give low values 0.965 | locus YBR021W, strain FUR4, hits give low values 1.03 | locus YBR023C, strain chs3, hits give low values 0.988 | locus YBR171W, strain sec66, hits give low values 0.986 | locus YBR229C, strain ROT2, hits give low values 1 | locus YBR231C, strain swc5, hits give low values 0.935 | locus YBR279W, strain paf1, hits give low values 0.99 | locus YCL011C, strain gbp2, hits give low values 0.972 | locus YCL016C, strain dcc1, hits give low values 0.982 | locus YCL029C, strain bik1, hits give low values 1 | locus YCL061C, strain MRC1, hits give low values 0.987 | locus YCL069W, strain vba3, hits give low values 0.988 | locus YCR088W, strain abp1, hits give low values 0.985 | locus YDL005C, strain med2, hits give low values 0.983 | locus YDL035C, strain GPR1, hits give low values 1.02 | locus YDL040C, strain nat1, hits give low values 0.99 | locus YDL074C, strain BRE1, hits give low values 1.02 | locus YDL101C, strain DUN1, hits give low values 1.01 | locus YDL134C, strain PPH21, hits give low values 1.01 | locus YDL185W, strain tfp1, hits give low values 1 | locus YDL192W, strain arf1, hits give low values 1.02 | locus YDR001C, strain nth1, hits give low values 0.981 | locus YDR069C, strain doa4, hits give low values 0.968 | locus YDR101C, strain arx1, hits give low values 1.01 | locus YDR137W, strain rgp1, hits give low values 0.966 | [13] 1.01 | locus YDR159W, strain sac3, hits give low values 0.956 | locus YDR162C, strain NBP2, hits give low values 0.993 | locus YDR195W, strain ref2 0.949 | locus YDR297W, strain sur2, hits give low values 0.978 | locus YDR318W, strain mcm21, hits give low values 1 | locus YDR334W, strain swr1, hits give low values 0.985 | locus YDR335W, strain msn5, hits give low values 0.988 | locus YDR388W, hits give low values 0.976 | locus YDR392W, strain spt3, hits give low values 0.929 | locus YDR502C, strain sam2, hits give low values 0.987 | locus YEL003W, strain gim4, hits give low values 0.979 | locus YEL037C, strain rad23, hits give low values 0.987 | locus YEL061C, strain CIN8 (second series), hits give low values 0.983 | locus YEL061C, strain CIN8, hits give low values 1.01 | locus YER015W, strain faa2, hits give low values 0.986 | locus YER016W, strain bim1, hits give low values 0.975 | locus YER110C, hits give low values 1 | locus YER111C, strain swi4, hits give low values 0.985 | locus YER155C, strain BEM2 (second series), hits give low values 0.97 | locus YER155C, strain BEM2, hits give low values 1 | locus YER167W, strain BCK2, hits give low values 1.01 | locus YFR010W, strain ubp6, hits give low values 0.988 | locus YGL078C, strain dbp3, hits give low values 0.999 | locus YGL086W, strain mad1, hits give low values 1.02 | locus YGL167C, strain pmr1, hits give low values 0.968 | locus YGL173C, strain kem1, hits give low values 0.985 | locus YGL227W, strain vid30, hits give low values 0.977 | locus YGL240W, strain doc1, hits give low values 0.981 | locus YGL248W, strain PDE1, hits give low values 1.01 | locus YGL253W, strain hxk2, hits give low values 0.995 | [5] 1 | locus YGR135W, strain pre9, hits give low values 1.02 | [14] 1.02 | locus YGR252W, strain gcn5, hits give low values 0.95 | locus YHR013C, strain ard1, hits give low values 0.928 | locus YHR027C, strain rpn1, hits give low values 0.993 | locus YHR030C, strain SLT2, hits give low values 1.01 and 0.996 | locus YHR079C, strain IRE1 (second series), hits give low values 1 | locus YHR079C, strain IRE1, hits give low values 1.02 | locus YHR094C, strain hxt1, hits give low values 1 | locus YHR129C, strain ARP1, hits give low values 1.01 | locus YHR142W, strain chs7, hits give low values 0.994 | locus YHR200W, strain rpn10, hits give low values 0.995 | locus YIL066C, strain RNR3, hits give low values 1.01 | locus YIL073C, strain SPO22, hits give low values 1.05 | locus YIL125W, strain kgd1, hits give low values 1.03 | locus YIR030C, strain dcg1, hits give low values 0.997 | locus YJL092W, strain hpr5, hits give low values 0.975 | locus YJL095W, strain BCK1 (second series), hits give low values 0.989 | locus YJL095W, strain BCK1, hits give low values 0.998 and 1 | locus YJL115W, strain asf1, hits give low values 0.985 | locus YJL129C, strain trk1, hits give low values 1.02 | locus YJL134W, strain LCB3, hits give low values 1 | locus YJL154C, strain vps35, hits give low values 0.987 | locus YJL164C, strain tpk1, hits give low values 1.01 | locus YJL166W, strain qcr8, hits give low values 0.993 | locus YJL168C, strain set2, hits give low values 1 | locus YJL187C, strain SWE1 (second series), hits give low values 0.997 | locus YJL187C, strain SWE1, hits give low values 0.982 | locus YJR043C, strain POL32, hits give low values 1 | locus YJR066W, strain TOR1, hits give low values 0.972 | locus YKL009W, strain mrt4, hits give low values 0.969 | locus YKL068W, hits give low values 0.993 | locus YKL085W, strain MDH1 (second series), hits give low values 0.99 | locus YKL085W, strain MDH1, hits give low values 0.99 | locus YKL160W, strain elf1, hits give low values 1.01 | locus YKL190W, strain CNB1, hits give low values 1 | locus YKR001C, strain vps1, hits give low values 0.996 | locus YKR026C, strain gcn3, hits give low values 0.986 | locus YKR091W, strain srl3, hits give low values 0.982 | locus YLL001W, strain dnm1, hits give low values 0.983 | locus YLL026W, hits give low values 0.982 | locus YLL041C, strain sdh2, hits give low values 0.985 | locus YLR027C, strain aat2, hits give low values 0.993 | locus YLR039C, strain RIC1, hits give low values 1.02 | locus YLR058C, strain SHM2, hits give low values 1 | locus YLR102C, strain apc9, hits give low values 1 | locus YLR113W, strain HOG1, hits give low values 0.966 | locus YLR221C, strain rsa3, hits give low values 1.01 | locus YLR258W, strain gsy2, hits give low values 0.967 | locus YLR262C, strain YPT6 (second series), hits give low values 0.98 | locus YLR262C, strain YPT6, hits give low values 1.01 | locus YLR268W, strain sec22, hits give low values 1.01 | locus YLR320W, strain mms22, hits give low values 0.988 | locus YLR330W, strain CHS5, hits give low values 1 | locus YLR342W, strain FKS1 (second series), hits give low values 1.02 | locus YLR342W, strain FKS1, hits give low values 0.978 | locus YLR357W, strain rsc2, hits give low values 1 | locus YLR370C, strain arc18, hits give low values 0.995 | locus YLR371W, strain rom2, hits give low values 1.04 | locus YLR384C, strain iki3, hits give low values 0.978 | locus YLR418C, strain cdc73, hits give low values 0.968 | locus YML016C, strain PPZ1, hits give low values 1 | locus YML032C, strain rad52, hits give low values 0.987 | locus YML120C, strain ndi1, hits give low values 1.03 | locus YML124C, strain tub3, hits give low values 0.993 | locus YMR058W, strain fet3, hits give low values 1.01 | locus YMR078C, strain ctf18, hits give low values 1.02 | locus YMR125W, strain sto1, hits give low values 0.95 | locus YMR129W, hits give low values 0.979 | locus YMR205C, strain PFK2, hits give low values 0.933 | locus YMR223W, strain ubp8, hits give low values 1 | locus YMR231W, strain pep5, hits give low values 0.977 | [6] 1.01 | [7] 1.01 | locus YNL067W, strain RPL9B, hits give low values 1 | locus YNL071W, strain lat1, hits give low values 0.994 | [15] 1.01 | locus YNL183C, strain NPR1, hits give low values 0.961 | locus YNL209W, strain ssb2, hits give low values 0.984 | locus YNL233W, strain BNI4, hits give low values 1.02 | locus YNL248C, strain rpa49, hits give low values 1.03 | locus YNL250W, strain rad50, hits give low values 1.01 | locus YNL271C, strain bni1, hits give low values 0.988 | locus YNL298W, strain CLA4, hits give low values 0.965 | locus YNL307C, strain MCK1, hits give low values 1 | locus YNL322C, strain KRE1 (second series), hits give low values 0.994 | [16] 1 | locus YNR049C, strain mso1, hits give low values 0.988 | locus YNR052C, strain pop2, hits give low values 1.02 | locus YOL012C, strain htz1 0.962 | locus YOL147C, strain pex11, hits give low values 0.997 | locus YOR001W, strain rrp6, hits give low values 1.02 | locus YOR061W, strain CKA2, hits give low values 1.01 | locus YOR069W, strain VPS5, hits give low values 1 | locus YOR070C, strain gyp1, hits give low values 0.988 | locus YOR080W, strain dia2, hits give low values 0.985 | locus YOR083W, strain WHI5, hits give low values 1.01 | locus YOR106W, strain vam3, hits give low values 1.01 | locus YOR136W, strain idh2, hits give low values 1.01 | locus YOR144C, strain elg1, hits give low values 0.985 | locus YOR184W, strain ser1, hits give low values 0.999 | locus YOR231W, strain MKK1, hits give low values 0.972 | locus YOR265W, strain rbl2, hits give low values 0.996 | locus YOR270C, strain vph1, hits give low values 1.09 | locus YOR290C, strain snf2, hits give low values 1 | locus YOR316C, strain cot1, hits give low values 0.995 | locus YPL051W, strain arl3, hits give low values 1.01 | [17] 1.01 | locus YPL078C, strain atp4, hits give low values 1.02 | locus YPL106C, strain sse1, hits give low values 0.966 | locus YPL240C, strain hsp82, hits give low values 0.98 | locus YPL256C, strain CLN2, hits give low values 1.02 | locus YPR119W, strain clb2, hits give low values 0.997 | locus YPR141C, strain kar3, hits give low values 1 | locus YPR163C, strain tif3, hits give low values 1 | locus YPR167C, strain met16, hits give low values 0.984 | strain wtn01, hits give low values 1.01

Cc1c(C)c2c(c(C)c1O)CCC(C)(CN1CCN(c3cc(N4CCCC4)nc(N4CCCC4)n3)CC1)O2 (configuration not stated)
active: [1] 0.579 | [4] 1.15 [resistant] | [9] 1.09 [resistant]
inactive: [2] 0.993 | [13] 0.997 | [3] 0.96 | [14] 0.944 | locus YJR075W, strain HOC1, hits give low values 0.959 | [7] 1 | [8] 1.07 | [15] 0.995 | [10] 1.08 | [11] 1.07 | [16] 0.961 | [12] 1.04 | [17] 0.891
